# BaF3 parental – reduces parental Ba/F3 cell viability, JAK2V617F counter-screen; inhibition, % at 5.6 µM; AID 1486; CellTiter-Glo ATP luminescence; actives 1.1% (n = 220,000);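 active = inhibition above a per-campaign cutoff, the mean inhibition of all tested compounds plus 3 SD, cut at about 27% in these data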
# Ba/F3 V617F tox – loss of viability in JAK2V617F-driven Ba/F3 cells | inhibition, % at 5.6 µM | actives 1.1% (n = 220,000) | Ba/F3 EpoR-JAK2V617F viability, ATP luminescence | AID 1446;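 active = inhibition above the campaign mean plus 3 SD over all tested compounds, cut at about 24% in these data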;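 also: cytokine-independent growth of Ba/F3 cells driven by EpoR plus mutant JAK2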
# IEC-6 tox – IEC-6 cytotoxicity, counter-screen for KLF5 inhibitors; AID 1825; luminescence viability; actives 0.78% (n = 290,000); inhibition, % at 5 µM
# KLF5 inhibitor – inhibitors of KLF5 expression | actives 0.23% (n = 290,000) | inhibition, % at 5 µM | DLD-1 KLF5 promoter-luciferase reporter, luminescence;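 active = inhibition above a per-plate limit of that plate's mean compound inhibition plus 3 SD, cut at about 60% in these data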;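 also: higher means less KLF5 promoter-driven luciferase light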
# APP 5UTR inh – APP translation inhibition | inhibition, % at 2 µM | actives 0.82% (n = 190,000) | SH-SY5Y APP 5'UTR-luciferase reporter, luminescence;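 active = inhibition above a set limit, derived from the sample mean plus 3 SD, cut at about 45% in these data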
# IEC-6 cytotox cf – IEC-6 cytotoxicity, confirmation assay. actives 63% (n = 1,900). shares compounds with IEC-6 tox. IEC-6 rat intestinal epithelial viability, luminescence. inhibition, % at 5 µM
# Numbers stand for hits; i = inactive; nt = no result given. Sampled rows, rich in hits. Any-hit rate of the full collection: about 1.9%. Rule as the data show it, unless noted: active = inhibition above about 22%; inactive = the rest.
SMILES,BaF3 parental,Ba/F3 V617F tox,IEC-6 tox,KLF5 inhibitor,APP 5UTR inh,IEC-6 cytotox cf
CCCOc1ccc(C(=O)NNC(=S)NC(=O)c2cccs2)cc1,nt,nt,39,i,nt,50
CCC1C/C(=C\c2cc(OC)c(OC)cc2OC)C(=O)/C(=C/c2cc(OC)c(OC)cc2OC)C1 (stereo unspecified),nt,nt,i,i,nt,nt
COc1cccc(N2CC(O)=C(c3nc4ccccc4c(=O)[nH]3)C2=N)c1,81,78,51,i,93,64
CC1=C([N+](=O)[O-])C(c2ccccc2)C2=C(N1)c1ccccc1C2=O (stereo unspecified),71,77,47,i,57,56
CCOC(=O)c1cccc(NC(=O)Nc2ccc(OCC)cc2)c1,i,i,i,i,i,nt
O=C(CSc1cccc[n+]1[O-])c1cc(Cl)ccc1Cl,i,i,28,i,i,i
CC(C)Cc1ccc(C(C)C(N)=NCCc2ccccc2)cc1 (stereo unspecified),nt,nt,64,i,nt,99
CCCOc1ccc(C(=O)NNC(=S)NC(=O)c2ccccc2)cc1,nt,nt,37,i,nt,i
CC1=C(C(N)=O)C(c2cccs2)NC(=O)N1 (stereo unspecified),i,i,i,i,nt,nt
COc1ccc(N2C(=NC(=O)CC3CCCCC3)SC3CS(=O)(=O)CC32)cc1 (stereo unspecified),nt,nt,i,i,nt,nt
Cc1nnc(N/N=C/c2ccc(-c3ccc(Br)cc3)o2)n1N,i,i,37,i,i,i
COc1ccccc1NC(=O)c1ccc(NC(=O)Cc2n[nH]c(=O)c3ccccc23)cc1,i,i,25,i,nt,i
O=C(N/N=C/c1ccc(Cl)cc1)c1n[nH]c2c1CCCC2,71,75,82,i,nt,63
Cc1cc(=O)oc(C)c1C(=O)NNC(=O)C1(C)CC1Br (stereo unspecified),i,i,i,i,nt,nt
C/C(=N\NC(=O)c1cc(C)nc2ccccc12)c1ccncc1,nt,nt,42,i,nt,i
Cc1ccc(C(=O)c2cc([N+](=O)[O-])ccc2N2CCCCC2)cc1C,75,83,58,i,94,61
CC1CCC(C(C)C)C(OCC(O)CN2CCCC(C)C2)C1 (stereo unspecified),i,i,i,i,i,nt
COc1cccc(NC(=O)CSc2nc(O)c(C)c(=O)n2-c2ccc(C)cc2)c1,nt,nt,i,i,nt,nt
O=C(C[n+]1cc(-c2ccccc2)n2c1CCC2)OCc1ccccc1,i,i,i,i,i,nt
COc1cccc(CNC(=O)c2nnn(CC(=O)Nc3ccc(Br)cc3)c2N)c1,nt,nt,34,i,nt,i
CC(=O)Nc1nc(-c2ccc3c(c2)CCN3C(=O)C2CC2)c(C)s1,nt,nt,49,i,nt,i
OC1(C(F)(F)F)CC(c2ccc3ccccc3c2)=NO1 (stereo unspecified),i,i,i,i,nt,nt
Cc1cc(O)c(-c2cc(C(=O)Nc3ccc(S(=O)(=O)N4CCOCC4)cc3)[nH]n2)cc1C,i,i,i,i,i,nt
COc1ccccc1CNC(=O)c1ccc(OC(F)F)c(OC)c1,i,i,35,i,i,i
Cc1sc(NC(=S)NC(=O)CCc2ccccc2)c(C(N)=O)c1C,75,75,27,i,95,71
SMILES,BaF3 parental,Ba/F3 V617F tox,IEC-6 tox,KLF5 inhibitor,APP 5UTR inh,IEC-6 cytotox cf
NCCCNC(=O)c1ccc(/C=N/O)nc1,i,i,i,i,i,nt
C=CCc1cccc(/C=N/NC(=O)c2ccccc2Br)c1O,i,i,i,i,i,nt
Cc1ccc(Nc2n[nH]c(C)c2[N+](=O)[O-])cc1,i,i,i,i,i,nt
O=C1CC(=O)N(CCNc2ncc(C(F)(F)F)cc2Cl)C(=O)N1,i,i,i,i,i,nt
COCCCNC(=O)Cc1c(C)c2c(cc(C)c3c(C(C)(C)C)coc32)oc1=O,nt,nt,84,i,nt,59
COc1ccc(N2CCCC2)c(NC(=O)c2ccc([N+](=O)[O-])o2)c1,nt,nt,33,i,nt,i
CC(c1cccs1)N(C)Cc1nc(CCc2ccccc2)no1 (stereo unspecified),i,i,i,i,i,nt
Cc1cc(Cl)cc(Cl)c1CNc1c([N+](=O)[O-])c(=O)oc2ccccc12,i,i,i,i,i,nt
Cc1cccc(/C=N\NC(=O)c2ccc(Cl)cc2)c1O,i,i,23,i,i,51
C=CCNc1nnc(Cc2ccc(C(C)C)cc2)c(=O)[nH]1,nt,nt,23,i,nt,i
CCc1ccc(-c2cc(C(=O)N/N=C/c3c[nH]c4ccccc34)[nH]n2)cc1,i,i,i,i,i,nt
CCN(CC)C(=O)Cn1cc(S(=O)(=O)CC(=O)Nc2cc(OC)ccc2OC)c2ccccc21,nt,nt,i,i,nt,nt
COc1ccc(-n2nc3c(c2NC(=O)COc2cccc(OC)c2)CS(=O)(=O)C3)cc1,nt,nt,i,i,nt,nt
CCC1=Nc2cc(C(=O)NCC3CCCO3)ccc2Sc2ccc(Br)cc21 (stereo unspecified),i,i,28,i,i,31
O=C(N=Nc1c(O)[nH]c2ccc(Br)cc12)c1ccccc1-n1cccc1,77,77,55,i,92,54
CC(C)=CCN1CCN(Cc2cn(C(C)C)c3ccccc23)CC1CCO (stereo unspecified),nt,nt,i,i,nt,nt
CCc1nnc(NC(=O)CCC(=O)NC2CCCCCCC2)s1,nt,nt,i,i,nt,nt
COCCn1c(=NC(=O)c2ccc(S(=O)(=O)N3CCOCC3)cc2)sc2cc(S(N)(=O)=O)ccc21,nt,nt,i,i,nt,nt
Cc1ccccc1-c1ocnc1C(=O)Nc1ccccc1NC(=O)c1ccccn1,nt,nt,23,i,nt,i
O=C(Nc1ccc(Br)cc1F)c1cccnc1,i,i,i,i,i,nt
COC(=O)c1ccc(Cl)c(NS(=O)(=O)c2ccc3c(c2)OCCO3)c1,i,i,28,i,i,i
COc1ccc(/C=C2\CN(Cc3ccccc3)C/C(=C\c3ccc(OC)c(O)c3)C2=O)cc1O,nt,nt,33,i,nt,i
CC1CCC(C(C)C)C(OCC(O)CN2CCOCC2)C1 (stereo unspecified),i,i,i,i,i,nt
O=C(NCC(c1cccs1)N1CCOCC1)c1cc([N+](=O)[O-])ccc1Cl (stereo unspecified),i,i,i,i,i,nt
CC(C)CC(=O)Nc1ccc(S(=O)(=O)Nc2nccs2)cc1,nt,nt,i,i,nt,nt
SMILES,BaF3 parental,Ba/F3 V617F tox,IEC-6 tox,KLF5 inhibitor,APP 5UTR inh,IEC-6 cytotox cf
Cc1ccc(NC(=O)[C@H](Cc2c[nH]c3ccccc23)NC(=O)[C@@H]2Cc3ccccc3CN2)c(C)c1,nt,nt,32,i,nt,i
CC(NC(=O)/C(C#N)=C/c1ccc([N+](=O)[O-])o1)c1ccccc1 (stereo unspecified),nt,nt,48,i,nt,i
CSc1ncc(C(=O)Nc2cccnc2)c(C(F)(F)F)n1,nt,nt,i,i,nt,nt
Cc1cccc(C)c1NC(=O)c1nc(S(=O)(=O)Cc2ccccc2)ncc1Cl,nt,nt,38.0,i,nt,i
CCCc1nc(SCc2ccc(OCC)cc2)n[nH]1,nt,nt,i,i,nt,nt
Cc1cccc(/C=N/NC(=O)c2c(-c3ccccc3)noc2C)c1O,nt,nt,27,i,nt,48
COc1ccc(NS(=O)(=O)c2cc(Br)cc3c2N(C(C)=O)CC3)cc1,nt,nt,38,i,nt,33
O=C(Nc1cccnc1Cl)c1cc2ccccc2o1,nt,nt,i,i,nt,nt
